The nature of assay [1]: NCI Yeast Anticancer Drug Screen. Data for the rad50 strain (AID 155).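 Also: 0% = growth of vehicle-only cultures of the same strain.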 Conditions: S. cerevisiae rad50 strain growth inhibition, active compounds read high. The essentials: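 A DNA repair-deficient yeast mutant serves as the test organism; compound-induced growth inhibition is calculated against vehicle-treated cells.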
A short description of assay [2]: NCI Yeast Anticancer Drug Screen. Data for the mec2-1 strain (AID 157). Conditions: S. cerevisiae mec2-1 strain, active compounds read high. The procedure, abridged:
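Growth inhibition is read against vehicle-treated controls after compound exposure of the mec2-1 yeast strain, which is defective in DNA damage repair or cell cycle control.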

Assay [3] in a line: NCI Yeast Anticancer Drug Screen. Data for the sgs1 mgt1 strain (AID 161).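 Also: 0% = growth of cultures given vehicle only.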 Conditions: S. cerevisiae sgs1 mgt1 strain, active compounds read high. The procedure, abridged: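 Percent growth inhibition was derived by comparing compound-exposed mutant yeast with vehicle-exposed cultures. The strain carries alterations in DNA damage repair.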
Assay [4] can be described thus: NCI Yeast Anticancer Drug Screen. Data for the cln2 rad14 strain (AID 165).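 Also: 0% = growth equal to vehicle treated cultures.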 Conditions: S. cerevisiae cln2 rad14 strain, active compounds read high. The procedure, abridged: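 Growth inhibition, relative to vehicle-treated controls, is the read-out. The test organism is a yeast strain with defined genetic alterations, cln2 rad14.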
Assay [5] in a line: NCI Yeast Anticancer Drug Screen. Data for the bub3 strain (AID 167). Conditions: S. cerevisiae bub3 mutant strain, active compounds read high. The procedure, abridged: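 Inhibition values come from growth of compound-treated mutant yeast normalised to vehicle-treated controls.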
Assay [6] is described as follows: NCI Yeast Anticancer Drug Screen. Data for the mlh1 rad18 strain (AID 175). Conditions: S. cerevisiae mlh1 rad18 strain growth inhibition, active compounds read high. The procedure, abridged:
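Cells of a genetically altered yeast strain, deficient in DNA damage repair, were treated with compound. Their growth was then compared with that of vehicle-treated cultures to give inhibition.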

The mark [7] stands for this setting: at 5.0 µM (retest, dose inferred, filed as 0.5).
Setting [8] is: at 50.0 µM (retest, dose inferred, filed as 5.0).

Each structure is given as a SMILES string. This is part of a sample that, as a whole, favours compounds with a hit. Of some 79,000 tested, about 15% had one in any assay. A number with no mark means an inactive call. Calls of active or inactive are those of the source. Rule as the data show it: active = growth inhibition above about 70%; inactive = the rest.

`CCOC(=O)CC(=O)/C=C/c1ccncc1`: the growth inhibition in assay [1] (setting [7]) is 1%; in assay [1] (setting [8]), 5%; in assay [1] (at 50.0 µM), -19.2%; in assay [2] (setting [7]), -2%; in assay [2] (setting [8]) it was 0%; in assay [2] (at 50.0 µM) it was -8.45%. For the same compound, the growth inhibition in assay [3] (setting [7]) was -10%; in assay [3] (setting [8]), -6%; in assay [3] (at 50.0 µM), -5.25%; in assay [4] (setting [7]) it was 3%; in assay [4] (setting [8]) it was 1%; in assay [4] (at 50.0 µM), 68.7%. Besides, the growth inhibition was 5% in assay [5] (setting [7]); 4% in assay [5] (setting [8]); -9.3% in assay [5] (at 50.0 µM); 1% in assay [6] (setting [7]); 3% in assay [6] (setting [8]); 0.7% in assay [6] (at 50.0 µM).

As for `O=Nc1c(-c2c[nH]c3ccccc23)[nH]c2ccccc12`, the growth inhibition in assay [1] (setting [7]) is 8%; in assay [1] (setting [8]), 60%; in assay [1] (at 50.0 µM), 51.1%; in assay [2] (setting [7]), 7%; in assay [2] (setting [8]) it was 44%; in assay [2] (at 50.0 µM), 24.2%. Further, the growth inhibition was 13% in assay [3] (setting [7]); 56% in assay [3] (setting [8]); 16% in assay [3] (at 50.0 µM); -8% in assay [4] (setting [7]); 33% in assay [4] (setting [8]); 16.9% in assay [4] (at 50.0 µM). Moreover, the growth inhibition is 13% in assay [5] (setting [7]); 84% (active) in assay [5] (setting [8]); 69% in assay [5] (at 50.0 µM); 12% in assay [6] (setting [7]); 53% in assay [6] (setting [8]); 26.1% in assay [6] (at 50.0 µM).

In the case of `O=C(O)C1CCCCC1.[Ag]`, the growth inhibition in assay [1] (setting [7]) is 43%; in assay [1] (setting [8]), 99% (active); in assay [1] (at 50.0 µM), 90.3% (active); in assay [2] (setting [7]) it was 42%; in assay [2] (setting [8]), 99% (active); in assay [2] (at 50.0 µM) it was 92% (active). For the same compound, the growth inhibition in assay [3] (setting [7]) is 99% (active); in assay [3] (setting [8]) it was 99% (active); in assay [3] (at 50.0 µM), 93.2% (active); in assay [4] (setting [7]), 99% (active); in assay [4] (setting [8]) it was 99% (active); in assay [4] (at 50.0 µM) it was 91% (active). For the same compound, the growth inhibition in assay [5] (setting [7]) was 99% (active); in assay [5] (setting [8]), 100% (active); in assay [5] (at 50.0 µM), 90.6% (active); in assay [6] (setting [7]), 34%; in assay [6] (setting [8]), 100% (active); in assay [6] (at 50.0 µM), 90.5% (active).

As for `CSCS(=O)C[C@H](CO)NC(=O)/C=C/c1c(C)[nH]c(=O)[nH]c1=O` (some centres not stated), the growth inhibition is 26% in assay [1] (setting [7]); 98% (active) in assay [1] (setting [8]); 84.5% (active) in assay [1] (at 50.0 µM); 26% in assay [2] (setting [7]); 86% (active) in assay [2] (setting [8]); 78.6% (active) in assay [2] (at 50.0 µM). Further, the growth inhibition in assay [3] (setting [7]) was 25%; in assay [3] (setting [8]) it was 98% (active); in assay [3] (at 50.0 µM), 83% (active); in assay [4] (setting [7]), 32%; in assay [4] (setting [8]), 95% (active); in assay [4] (at 50.0 µM) it was 62.7%. Also, the growth inhibition in assay [5] (setting [7]) was 5%; in assay [5] (setting [8]), 98% (active); in assay [5] (at 50.0 µM), 88.7% (active); in assay [6] (setting [7]) it was 25%; in assay [6] (setting [8]), 98% (active); in assay [6] (at 50.0 µM) it was 85.1% (active).

As to `OCC(c1ccccc1)[P+](c1ccccc1)(c1ccccc1)c1ccccc1` (configuration not stated), the growth inhibition in assay [1] (setting [7]) was 2%; in assay [1] (setting [8]), 34%; in assay [1] (at 50.0 µM), 79.2% (active); in assay [2] (setting [7]), -8%; in assay [2] (setting [8]), 45%; in assay [2] (at 50.0 µM) it was 49.9%. The growth inhibition is -9% in assay [3] (setting [7]); 0% in assay [3] (setting [8]); 74.3% (active) in assay [3] (at 50.0 µM); -42% in assay [4] (setting [7]); -1% in assay [4] (setting [8]); 31.9% in assay [4] (at 50.0 µM). Besides, the growth inhibition in assay [5] (setting [7]) was 0%; in assay [5] (setting [8]) it was 13%; in assay [5] (at 50.0 µM), 26.3%; in assay [6] (setting [7]) it was -14%; in assay [6] (setting [8]), 5%; in assay [6] (at 50.0 µM), 59.6%.

As to `CCOc1ccnc2c(C)c3c([nH]c4ccccc43)c(C)c12`, the growth inhibition in assay [1] (setting [7]) was 50%; in assay [1] (setting [8]), 99% (active); in assay [1] (at 50.0 µM), 99.2% (active); in assay [2] (setting [7]) it was 23%; in assay [2] (setting [8]) it was 99% (active); in assay [2] (at 50.0 µM), 99.5% (active). For the same compound, the growth inhibition is 29% in assay [3] (setting [7]); 52% in assay [3] (setting [8]); 99.2% (active) in assay [3] (at 50.0 µM); 14% in assay [4] (setting [7]); 97% (active) in assay [4] (setting [8]); 99% (active) in assay [4] (at 50.0 µM). Also, the growth inhibition in assay [5] (setting [7]) was 11%; in assay [5] (setting [8]), 99% (active); in assay [5] (at 50.0 µM) it was 99.3% (active); in assay [6] (setting [7]) it was 16%; in assay [6] (setting [8]), 99% (active); in assay [6] (at 50.0 µM), 99.3% (active).

Consider `CC1=C(C(=O)Nc2ccc(C)cc2C)C(c2cccc([N+](=O)[O-])c2)C(C(=O)Nc2ccc(C)cc2C)=C(C)N1`, for which the growth inhibition is -17% in assay [1] (setting [7]); 50% in assay [1] (setting [8]); 28.6% in assay [1] (at 50.0 µM); 12% in assay [2] (setting [7]); 74% (active) in assay [2] (setting [8]); 38.5% in assay [2] (at 50.0 µM). For the same compound, the growth inhibition in assay [3] (setting [7]) was -4%; in assay [3] (setting [8]), 47%; in assay [3] (at 50.0 µM), 33%; in assay [4] (setting [7]), 10%; in assay [4] (setting [8]) it was 42%; in assay [4] (at 50.0 µM), 36.6%. In addition, the growth inhibition is 14% in assay [5] (setting [7]); 69% in assay [5] (setting [8]); 37.2% in assay [5] (at 50.0 µM); 4% in assay [6] (setting [7]); 44% in assay [6] (setting [8]); 41.1% in assay [6] (at 50.0 µM).

Regarding `CCNC(=S)N/N=C(\C)c1cccc(C)n1`, the growth inhibition is -5% in assay [1] (setting [7]); 21% in assay [1] (setting [8]); 54.6% in assay [1] (at 50.0 µM); -37% in assay [2] (setting [7]); 34% in assay [2] (setting [8]); 76.3% (active) in assay [2] (at 50.0 µM). For the same compound, the growth inhibition in assay [3] (setting [7]) is -31%; in assay [3] (setting [8]) it was 22%; in assay [3] (at 50.0 µM) it was 54.7%; in assay [4] (setting [7]), -21%; in assay [4] (setting [8]) it was 24%; in assay [4] (at 50.0 µM) it was 50.9%. For the same compound, the growth inhibition in assay [5] (setting [7]) is -20%; in assay [5] (setting [8]) it was 27%; in assay [5] (at 50.0 µM), 62%; in assay [6] (setting [7]), -9%; in assay [6] (setting [8]), 21%; in assay [6] (at 50.0 µM) it was 37.2%.

Consider `[O-]c1c(-c2cccc3ccccc23)sc(-c2cccc3ccccc23)[n+]1-c1ccccc1`, for which the growth inhibition in assay [1] (setting [7]) is 5%; in assay [1] (setting [8]), 92% (active); in assay [1] (at 50.0 µM), 70.7% (active); in assay [2] (setting [7]), 10%; in assay [2] (setting [8]) it was 95% (active); in assay [2] (at 50.0 µM), 55.2%. For the same compound, the growth inhibition in assay [3] (setting [7]) was 8%; in assay [3] (setting [8]), 92% (active); in assay [3] (at 50.0 µM) it was 50.1%; in assay [4] (setting [7]), -2%; in assay [4] (setting [8]), 93% (active); in assay [4] (at 50.0 µM), 52.6%. Also, the growth inhibition in assay [5] (setting [7]) was -2%; in assay [5] (setting [8]), 93% (active); in assay [5] (at 50.0 µM), 46.1%; in assay [6] (setting [7]), 5%; in assay [6] (setting [8]) it was 92% (active); in assay [6] (at 50.0 µM) it was 78.7% (active).

(Values after PubChem BioAssay (NCI).)
